Mcl-1 Bim block = inhibitors of Bim-Mcl-1 interaction, human. Q07820. Bead-based flow cytometry, Bim peptide-Mcl-1 binding. inhibition, % at 10 µM. actives 0.1% (n = 190,000). AID 1009; in the data active means inhibition above about 40%;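 further: 0% = no compound tracer wells and 100% = peptide blocker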
Target sequence (Q07820 whole entry, looked up): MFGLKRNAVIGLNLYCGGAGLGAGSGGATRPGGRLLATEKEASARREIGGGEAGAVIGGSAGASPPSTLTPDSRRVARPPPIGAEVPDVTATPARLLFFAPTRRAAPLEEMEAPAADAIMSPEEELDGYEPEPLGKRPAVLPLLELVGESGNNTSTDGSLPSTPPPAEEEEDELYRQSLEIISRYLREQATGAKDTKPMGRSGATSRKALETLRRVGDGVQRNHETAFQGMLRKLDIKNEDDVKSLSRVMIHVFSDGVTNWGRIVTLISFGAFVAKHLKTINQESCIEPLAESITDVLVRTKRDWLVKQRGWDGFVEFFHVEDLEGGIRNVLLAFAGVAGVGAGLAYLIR
Pf gametocyte = kills late stage P. falciparum gametocytes; P. falciparum stage V gametocytes, ATP luminescence, 24 h; inhibition, % at 10.9 µM; actives 0.065% (n = 150,000); AID 743093;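 active means inhibition above the mean plus 3 SD of compounds within the control limits, set per campaign, cut at about 38% in these data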;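 further: 0% = DMSO wells and 100% = medium only without gametocytes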
Hck-Nef inh = human Hck-Nef kinase inhibition; inhibition, % at 20 µM; Recombinant Hck-YEEI plus Nef, Z-Lyte FRET kinase assay; P08631; actives 0.68% (n = 220,000);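 active means Hck-Nef kinase inhibition above about 50%, limit read from the data; inactive means inhibition below that limit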;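 further: 0% = DMSO with Hck plus Nef and 100% = Hck alone without Nef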
14-3-3 Bad PPI = disrupts binding of bovine 14-3-3 zeta to phospho-Bad peptide. TR-FRET 14-3-3zeta/Dy647-pBad peptide displacement, 1 h. P63103. actives 0.71% (n = 220,000). inhibition, % at 21.7 µM;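 active means inhibition above about 70%, limit read from the data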;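 further: 0% = full 14-3-3 plus peptide FRET controls and 100% = background without 14-3-3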
Target sequence (P63103 whole entry, looked up): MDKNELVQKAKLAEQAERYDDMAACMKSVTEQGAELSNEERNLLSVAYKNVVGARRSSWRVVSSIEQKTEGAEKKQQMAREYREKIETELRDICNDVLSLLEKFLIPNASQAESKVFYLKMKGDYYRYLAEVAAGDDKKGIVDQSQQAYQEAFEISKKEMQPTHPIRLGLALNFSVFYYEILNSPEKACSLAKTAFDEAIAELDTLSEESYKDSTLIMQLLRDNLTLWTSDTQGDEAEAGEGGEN
Mcl1 Noxa PPI = disrupts binding of human Mcl-1 to Noxa peptide; inhibition, % at 21.7 µM; actives 1.5% (n = 220,000); TR-FRET Mcl-1/Noxa peptide binding, 2 h; Q07820;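 active means compounds that cut the protein-peptide binding signal by more than 50% relative to plate controls in a single-dose test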;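 further: His-tagged Mcl-1 with rhodamine Noxa BH3 peptide and terbium anti-His antibody; 0% = Mcl-1 plus Noxa peptide wells and 100% = peptide-only wells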
Mcl1-Bid inh = disrupts binding of human Mcl-1 to Bid peptide | Q07820 | TR-FRET Mcl-1/Bid-Dy647 peptide binding, 1536-well | inhibition, % at 21.7 µM | actives 0.97% (n = 220,000) | AID 1021;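 active means compounds that cut the binding signal by more than half at the single screening dose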;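 further: His-tagged Mcl-1 with europium anti-His antibody binding Bid BH3 peptide; 0% = Mcl-1 plus peptide wells and 100% = peptide-only wells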
Numbers without * were called inactive; i = inactive; . = no result given; [ ] = another dose, or the depositor's remark. Compounds with a hit are over-represented: about 2.9% of the library has one in this group of screens.

SMILES | Mcl-1 Bim block | Pf gametocyte | Hck-Nef inh | 14-3-3 Bad PPI | Mcl1 Noxa PPI | Mcl1-Bid inh
CC(C)(C)c1nnc(NS(C)(=O)=O)s1 | . | . | -10.0 | . | . | .
CCOC(=O)N1CCN(C(=O)c2ccc(CS(=O)(=O)c3ccccc3OC)o2)CC1 | 2.0 | -29.2 | -0.2 | -2.0 | 59.2* | -44.0
C#CCn1cc(C=C2C(=O)c3ccccc3C2=O)c2ccccc21 | 25.0 | 4.7 | 16.1 | i | 54.7* | i
Nc1ccnn1Cc1cccs1 | 2.0 | -4.8 | -0.5 | 5.0 | 14.5 | -18.7
CCc1nnc(NC(=O)CSc2nnc(-c3ccco3)n2C)s1 | -1.0 | . | 2.9 | 8.0 | 6.5 | -0.8
CCOc1cc(CNc2ccc(OC)cc2)cc(Br)c1OCC(=O)NC(C)(C)C | 0.0 | . | -0.2 | -21.4 | 10.5 | -53.9
OCCNc1nc(N2CCN(Cc3ccccc3)CC2)nc2ccccc12 | 4.0 | . | 1.3 | 80.3* | 46.2 | 22.4
CC(=O)c1csc(Nc2ccccc2Cl)n1 | . | 16.8 | 10.5 | 90.0* | -13.7 | -3.1
Cc1ccc(-c2nc3s/c(=C\c4ccco4)c(=O)n3n2)cc1 | -3.0 | . | 4.8 | -4.1 | 52.1* | 22.0
O=C(CN1C(=O)/C(=C2\SC(=S)N(C3CCS(=O)(=O)C3)C2=O)c2ccccc21)Nc1ccc(F)cc1 (centres undefined) | . | -40.1 | 48.0 | 49.2 | 78.5* | 77.6*
CN(C)c1ccc(/C=C2\C(=N)N3C(=NC2=O)Sc2cc(S(C)(=O)=O)ccc23)cc1 | . | . | -8.8 | 37.4 | 59.9* | 63.6*
Cc1ccc(-n2c(SCc3nnc4n3CCC4)nnc2-c2ccccc2)cc1 | -6.0 | . | -0.5 | -2.5 | 8.0 | 3.2
COc1ccc(OCC(=O)Sc2ccc(C)cc2)cc1 | -1.0 | 3.9 | 1.2 | -10.3 | 16.1 | -14.6
O=C(CSc1nc2ncc(Br)cc2[nH]1)c1ccc([N+](=O)[O-])cc1 | -4.0 | -10.3 | 1.3 | -4.3 | 29.8 | -51.9
O=C1NCCCc2c1no[n+]2[O-] | -2.0 | . | 0.7 | 0.4 | 3.3 | -11.0
CCOc1ccc(C2C(C(=O)O)CCC(=O)N2C2CCCCC2)cc1 (centres undefined) | 0.0 | -17.8 | 6.0 | 6.9 | 15.6 | 9.9
Cc1ccc(S(=O)(=O)N(CC(=O)NCCC2=CCCCC2)Cc2ccccc2F)cc1 | 0.0 | -18.3 | -1.2 | 33.0 | 4.8 | -25.6
O=C(CSc1ncccn1)NC(=O)NCc1ccco1 | 0.0 | 6.0 | 13.2 | -3.7 | -2.7 | -10.4
O=C(Nc1ccc(-c2nc3ccc(NC(=O)c4cccs4)cc3[nH]2)cc1)c1cccs1 | -11.0 | . | -5.2 | 81.8*[fluorescence artefact?] | 64.9* | 84.0*
O=C(Nc1ccc(C(F)(F)F)cc1)c1cc(-c2cccnc2)nc2ccc(Br)cc12 | 4.0 | . | 18.3 | 10.2 | 34.6 | 27.5
Cc1cc(-c2ccccc2)nc(=O)[nH]1 | -1.0 | . | -1.1 | 74.0* | 14.7 | 37.1
CC(C)C1CC(CCNCc2ccc(N(C)C)cc2)(c2ccccc2)CCO1 (centres undefined) | -7.0 | -5.1 | 0.5 | -2.0 | 14.2 | -30.8
CC(NCc1ccccc1)C1COc2ccccc2O1 (centres undefined) | -3.0 | -17.4 | 16.5 | 48.3 | . | 60.0*
CCC1CCC2(CC1)NC(CO)(CO)CO2 (centres undefined) | -2.0 | . | -0.6 | 9.5 | 1.9 | 63.6*
COC(=O)/C(=C/c1cn(C(C)=O)c2ccccc12)[N+](=O)[O-] | . | 9.9 | 18.3 | -2.6 | 61.0* | -7.9
SMILES | Mcl-1 Bim block | Pf gametocyte | Hck-Nef inh | 14-3-3 Bad PPI | Mcl1 Noxa PPI | Mcl1-Bid inh
O=[N+]([O-])/C(C(Cl)=C(Cl)Cl)=C(\Nc1ccc(F)cc1)n1cncn1 | 3.0 | . | 1.1 | 50.5 | 19.9 | 72.7*
N#C/C(=C\c1ccc(N2CCCC2)c([N+](=O)[O-])c1)c1nc2ccccc2[nH]1 | -2.0 | 6.3 | 15.8 | 19.2 | 35.9 | 68.2*
CCCCn1c(NCc2ccc3c(c2)OCO3)nc2ccccc21 | 0.0 | . | 7.5 | 1.2 | 66.3* | -7.6
Cc1cc(C)c(S(=O)(=O)c2ccccc2C)c(OCC(C)(C)C)n1 | 0.0 | -1.0 | -0.2 | 5.4 | 4.8 | -2.3
CCOC(=O)Cn1nnnc1C(C(C)C)N(Cc1cccs1)Cc1cc2cc(C)ccc2[nH]c1=O (centres undefined) | -3.0 | 2.2 | 2.7 | 11.5 | -7.2 | -22.9
S=c1[nH]nc(COc2ccc(Cl)cc2)n1-c1ccccc1 | . | 2.3 | . | . | . | .
Cc1cc2oc(=O)cc(CSc3nnc(-c4cccs4)o3)c2cc1C(C)C | -3.0 | -13.5 | 2.3 | -8.9 | 7.3 | -84.3
NC(=O)CC(NC(=O)Cc1ccc(Cl)cc1)c1ccc(NC2CCCC2)c([N+](=O)[O-])c1 (centres undefined) | . | . | 26.6 | 1.4 | -10.0 | -20.2
Cc1ccc(-c2nc(N/N=C/c3ccncc3)c3ccccc3n2)cc1 | 0.0 | . | -1.7 | 23.4 | 47.6 | 66.0*
Cc1ccc(-c2cn(-c3ccccc3)c(SCC(N)=O)n2)cc1C | -7.0 | . | 2.5 | -1.4 | 17.1 | 86.9*
O=[N+]([O-])c1ccc(/C=N/n2c(CO)nc3ccccc32)s1 | -6.0 | 10.9 | 0.1 | 10.1 | 57.7* | 30.3
CCOC(=O)C1CCN(Cc2ccc(F)cc2)CC1 | 0.0 | . | 0.1 | 60.5 | -13.7 | 51.3*
Cc1cc(C(=O)COC(=O)c2ccncc2)c(C)n1CCc1ccc(F)cc1 | 0.0 | 15.9 | 16.6 | 4.2 | 18.5 | -45.4
CNC(=O)/C(C#N)=C/c1c(N(Cc2ccccc2)Cc2ccccc2)nc2c(C)cccn2c1=O | 90.0* | 7.1 | -0.8 | 15.4 | -2.6 | 30.4
COc1cnn(-c2ccccc2)c(=O)c1SCc1ccc(Cl)cc1Cl | -5.0 | . | 0.1 | -6.7 | 85.2* | -48.2
CCN1CCN(Cc2ccc(NC(=O)c3ccc(C)c(NC(=O)C4=NN(c5ccccc5)C(=O)C4)c3)cc2C(F)(F)F)CC1 | . | . | 44.9 | 62.9 | 63.2* | -57.7
CCC(C)(C)n1nnnc1C(c1ccc(C)cc1)N1CCSCC1 (centres undefined) | -6.0 | . | -0.2 | 9.4 | -15.4 | -5.0
CCCC(c1nnnn1Cc1ccc(OC)cc1)N1CCC(C(N)=O)CC1 (centres undefined) | 1.0 | -18.7 | 2.0 | 75.5* | 13.1 | -3.1
O=C(CNC(=O)c1ccc(F)cc1)N/N=C/c1cc(Br)ccc1OC(=O)/C=C/c1ccco1 | . | -12.8 | 41.0 | -0.4 | 59.4* | -0.6
CC(=O)Nc1ccccc1OCC(=O)NCCc1ccc(Cl)cc1Cl | -4.0 | 10.2 | 2.5 | 0.7 | 7.9 | -13.1
CCn1c2ccccc2c2cc(/C=N/NC(=O)c3ccc(O)cc3)ccc21 | -5.0 | 6.1 | 3.2 | 1.0 | 42.4 | -7.3
CC(C)COC(=O)/C(C#N)=C/c1c[nH]c2ccccc12 | -4.0 | -19.5 | 2.4 | 3.5 | -7.0 | -10.0
